# A selection: hits, their analogues and other compounds. The true share with any hit is near 1.3%.
# EBV gp42 inh = EBV gp42 inhibition; Q1HVG2; Fluorescence polarization binding assay, mP read-out; inhibition, % (tested at 21.74 µM); 0.42% of 220,000 active; in the data active = inhibition above about 50%
# Target sequence (Q1HVG2 whole entry, looked up): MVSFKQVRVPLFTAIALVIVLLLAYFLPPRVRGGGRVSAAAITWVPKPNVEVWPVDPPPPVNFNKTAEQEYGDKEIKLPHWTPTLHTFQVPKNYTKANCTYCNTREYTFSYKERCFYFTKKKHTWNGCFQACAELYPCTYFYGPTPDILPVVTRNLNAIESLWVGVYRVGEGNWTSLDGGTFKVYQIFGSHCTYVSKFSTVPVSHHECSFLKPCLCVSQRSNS
# MEX-5 binding = C. elegans MEX-5 TCR-2 RNA binding activity; Q9XUB2; MEX-5/FITC-TCR2 RNA binding, fluorescence polarization; active compounds read low; activity score (negative = inhibition of binding), % at 10 µM; 0.38% of 300,000 active; AID 1832;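 active = inhibition past about -25% in most replicates, and total fluorescence under double the plate's negative control median, limit read from the data; inconclusive = replicates evenly split on the limit, or fluorescence at least double controls; inactive = too little inhibition in most replicates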;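 note: 0% = DMSO and -100% = 5 µM competing unlabeled TCR2 RNA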
# Bcl-xL primary = inhibitors of human Bcl-xL; 0.7% of 320,000 active; Q07817; GST-Bcl-xL / FITC-Bim BH3 peptide fluorescence polarization; inhibition, % at 10.9 µM; AID 2129;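 active = inhibition above the mean of all tested compounds plus 3 SD, cutoff set per campaign, cut at about 30% in these data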;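 note: 0% = DMSO wells and 100% = unlabeled Bim-BH3 peptide competitor; inhibitors lower millipolarization by displacing the labeled peptide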
# Target sequence (Q07817 whole entry, looked up): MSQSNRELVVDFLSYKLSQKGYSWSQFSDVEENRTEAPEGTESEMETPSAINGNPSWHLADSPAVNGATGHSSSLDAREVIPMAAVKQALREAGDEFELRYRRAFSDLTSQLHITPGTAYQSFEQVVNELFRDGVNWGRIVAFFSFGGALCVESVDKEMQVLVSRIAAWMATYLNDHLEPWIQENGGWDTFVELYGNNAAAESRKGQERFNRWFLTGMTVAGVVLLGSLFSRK
# MCL1-BIM inh = inhibitors of human MCL1 binding to BIM-BH3 peptide; 0.68% of 320,000 active; inhibition, % at 10.9 µM; AID 2057; GST-MCL1 / FITC-Bim-BH3 fluorescence polarization;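 active = inhibition above the mean inhibition of all tested compounds plus 3 SD, set per campaign, cut at about 40% in these data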;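 note: 0% = DMSO wells and 100% = unlabeled Bim-BH3 peptide control; higher means more loss of mP so more displacement of Bim peptide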
# GLD-1 RNA inh = GLD-1-TGE RNA interaction inhibition (C. elegans). Q17339. purified GLD-1 + fluorescein TGE RNA, fluorescence polarization. inhibition, % at 5.96 µM. 0.44% of 320,000 active. AID 2280;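 active = percent inhibition above a per-plate cutoff, the plate mean of test compounds plus 3 SD, cut at about 30% in these data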;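 note: 0% = DMSO wells with GLD-1 and probe and 100% = wells lacking GLD-1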
# BCLXL inh confirm = Bcl-xL (human) inhibition, MCL1 counter-screen confirmation | GST-Bcl-xL / FITC-Bim BH3 peptide FP binding | 54% of 1,700 active | inhibition, % at 10.9 µM | shares compounds with MCL1-BIM inh;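 active = inhibition above a cutoff equal to the mean inhibition of all tested compounds plus 3 SD, cut at about 30% in these data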;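 note: 0% = DMSO wells and 100% = unlabeled Bim BH3 control peptide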
# MCL1 BIM confirm = MCL1-BIM-BH3 interaction inhibition, confirmation. 61% of 1,700 active. inhibition, % at 10.9 µM. AID 2168. shares compounds with MCL1-BIM inh. GST-MCL1 / FITC-Bim-BH3 fluorescence polarization;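 active = inhibition above the average of all tested compounds plus 3 SD, cut at about 40% in these data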;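 note: 0% = DMSO wells and 100% = unlabeled Bim-BH3 control peptide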
# * hit, by the source's call; ? = inconclusive; nt = not tested or not shown; + = active, no number.
SMILES,EBV gp42 inh,MEX-5 binding,Bcl-xL primary,MCL1-BIM inh,GLD-1 RNA inh,BCLXL inh confirm,MCL1 BIM confirm
CC(C(=O)Nc1ccc(O)cc1C(=O)O)N1C(=O)/C(=C\c2cccs2)SC1=S (stereo unspecified),nt,-9,28,58*,-6,27,39
Cc1cccc(C(=O)Nc2ccccc2SCC2CSc3nc4ccccc4c(=O)n32)c1 (stereo unspecified),-10,3,6,-1,0,nt,nt
O=C1/C(=C/C=C/c2ccco2)SC(=S)N1NS(=O)(=O)c1ccccc1,-11,nt,67*,83*,-6,45*,73*
O=C(Cn1ccc(NC(=O)OCc2ccccc2)nc1=O)NCc1ccc2[nH]ccc2c1,nt,nt,1,8,-6,nt,nt
CC(C)n1c(SCC(=O)Nc2nncs2)nnc1-c1ccco1,nt,0,12,41*,4,14,45*
CN1CCc2c(sc3c2C(=O)NC(c2ccccn2)N3)C1 (stereo unspecified),11,-51*,64*,66*,37*,41*,52*
O=C(CCN1C(=O)/C(=C/c2ccco2)SC1=S)Nc1ccc(O)cc1C(=O)O,nt,-6,nt,nt,nt,nt,nt
CCC(=O)N1CCN(c2ccc(NC(=O)c3cccs3)cc2)CC1,-22,-2,3,42*,0,1,-6
COc1ccccc1Cn1c(=S)[nH]c2cc(C(=O)N3CCCC3)ccc2c1=O,nt,2,-5,-6,2,nt,nt
CCOc1ccc(N/C(=C(/C(Cl)=C(Cl)Cl)[N+](=O)[O-])n2cncn2)cc1,28,-49*,92*,93*,55*,121*,156*
CC(=O)OCC1=C(C(=O)O)N2C(=O)C(NC(=O)CCn3nc(C(F)(F)F)c(Br)c3C3CC3)C2SC1 (stereo unspecified),-6,-4,9,65*,-1,24,96*
Nc1cc2c(cc1[N+](=O)[O-])OCO2,27,-2,10,44*,-1,41*,78*
CC(C)NC(=O)c1cc(-c2ccco2)nn1-c1ccc(Cl)cc1,nt,0,6,18,0,nt,nt
CC(C)(C)c1cc(C(=O)O)n[nH]1,-22,-1,2,48*,-1,2,14
Cc1occc1C(=O)NNC(=O)c1ccccc1[N+](=O)[O-],nt,-1,-3,3,3,nt,nt
COc1ccc(NC(=O)CSc2nnc(C)c3ccccc23)cc1,nt,-10,9,8,-32,nt,nt
CCOc1ncccc1C(=O)Nc1cc2c(cc1Br)OCCO2,nt,nt,nt,nt,4,nt,nt
CS(=O)(=O)Oc1ccc2c(c1)O/C(=C\c1cccc([N+](=O)[O-])c1)C2=O,nt,0,nt,nt,nt,nt,nt
Cc1c(N)cccc1N,nt,nt,69*,52*,-34,28,29
Cc1[nH]n(-c2c(Cl)cc(Cl)cc2Cl)c(=O)c1C=Nc1ccc(S(=O)(=O)N2CCOCC2)cc1,-6,0,5,7,8,nt,nt
COc1ccccc1C1CN=NC12CCCc1ccccc1C2=O (stereo unspecified),-14,1,1,-3,4,nt,nt
O=C1C=C(NNC(=O)c2ccncc2)CC(c2ccccc2)C1 (stereo unspecified),2,-18,75*,72*,126*,26,39
Cc1c(Br)c(=O)oc2c(Br)c(O)c(O)cc12,-10,-11,24,68*,6,36*,84*
CCc1c(C)sc(NC(=O)Cc2ccccc2OC)c1C(=O)N1CCOCC1,nt,-2,6,11,5,nt,nt
N#C/C(=C\c1ccco1)c1nc2ccccc2s1,1,-10,79*,75*,55*,15,16
SMILES,EBV gp42 inh,MEX-5 binding,Bcl-xL primary,MCL1-BIM inh,GLD-1 RNA inh,BCLXL inh confirm,MCL1 BIM confirm
N#CC1(C#N)C(c2ccccc2)OC23CCCCCC2C1(C#N)C(=N)O3 (stereo unspecified),-1,-9,36*,48*,21,78*,101*
O=C(O)C1=C[C@H](c2coc3ccccc3c2=O)C[C@H](OCCCCO)O1,-16,-2,9,59*,16,13,7
CCCNC(=S)N1CCC(NC(=O)c2ccc(C)cc2)CC1,nt,-1,3,9,0,nt,nt
Fc1ccc(C2Nc3cccc4cccc(c34)N2)cc1,nt,-6,19,41*,10,13,8
COC(=O)c1cc(N2CCN(C)CC2)nc2ccccc12,82*,?,138*,144*,85*,23,35
CC(=O)Nc1cccc(C2=CC(c3ccco3)n3ncnc3N2)c1 (stereo unspecified),130*,-87*,116*,123*,69*,141*,177*
CCN(CC)CCN(C(=O)c1ccc(CN2CCCCC2)o1)C(C(=O)NC1CCCCC1)c1ccc(F)cc1 (stereo unspecified),-27,1,2,-5,-3,nt,nt
COCCn1c(C)cc(/C=C2/NC(=O)N(c3cccc(Cl)c3)C2=O)c1C,-13,1,15,8,2,nt,nt
CCOc1cccc(C2C(C(=O)c3ccco3)=C(O)C(=O)N2Cc2ccncc2)c1 (stereo unspecified),-1,0,5,6,-2,nt,nt
Nc1c(C(=O)NC2CC2)sc2nc3c(c(-c4ccco4)c12)CC/C3=C/c1ccco1,104*,nt,73*,115*,85*,64*,96*
CCC1(C)Cc2c(sc3nc(SC)[nH]c(=S)c23)CO1 (stereo unspecified),nt,-9,50*,57*,32*,22,25
COc1ccc(C2C=C(c3ccccc3)Nc3ncnn32)cc1 (stereo unspecified),-2,-9,18,18,7,nt,nt
O=C(O)c1ccc(NCCC2=CCCCC2)c([N+](=O)[O-])c1,-2,-2,10,10,-5,nt,nt
COc1ccc(NC(=O)CN2CCCCC2)c([N+](=O)[O-])c1,-5,1,-1,-1,3,nt,nt
CCc1cccc2cc3c(N)c(C(=O)Nc4ccc(S(=O)(=O)N5CCCC5)cc4)sc3nc12,81*,-24,104*,94*,61*,43*,67*
COc1ccc(OC)c(C(C(=O)NC2CCCCC2)N(C(=O)c2ccccn2)c2cccnc2)c1 (stereo unspecified),nt,2,3,4,1,nt,nt
CN(C)C1=NC[C@H](Cc2ccccc2)N1CC1CCCCCC1,nt,nt,3,4,6,nt,nt
Clc1ccccc1C1=CC(c2ccco2)n2ncnc2N1 (stereo unspecified),13,-9,49*,50*,21,34*,44*
O=C1c2ccccc2-c2onc3ccc(Oc4ccccc4)c1c23,-36,-15,63*,61*,37*,20,25

# Screening data: PubChem, several laboratories
